assay: FRG1 promoter luciferase signal modulators, primary screen, FRG1 inhibition for FSHD, cell-based, C2C12 myotubes, firefly/Renilla luciferase, luminescence (AID 1084); details: higher = more signal, called active from +8 up or from −8 down

z-score, inactive:
CC(=O)Nc1cc(Br)ccc1C(=O)O 0.466
CN1CCC(CCCO)=CC1c1ccc(CN2CCCC2)cc1 (stereo unspecified) 0.745
COCCOC(=O)N1C(=O)[C@@]2(c3ccccc31)[C@H](C(=O)Nc1nc3ccccc3s1)[C@H]1C(=O)O[C@H](c3ccccc3)[C@H](c3ccccc3)N1[C@@H]2c1ccc(OCCO)cc1 2.77
COC(=O)c1ccc(C(O)C2C=CC3C(=O)N(C)C(=O)C3N2NC(=O)OC(C)(C)C)o1 (stereo unspecified) 0.896
O=C1OCCC=C[C@H]2OC34C=CCN(Cc5ccccc5)C(=O)[C@H]3N(CCCCCCO)C(=O)[C@@H]4C12 (stereo partly specified) -0.386
CC(C)N1C(=O)c2ccccc2[C@@H](C(=O)NCCCN(C)C)[C@@H]1c1ccc(CO)cc1 0.0159

From PubChem BioAssay
